GPR151 activ = activators of human GPR151, primary screen, cell-based, PathHunter beta-arrestin, luminescence | G-protein coupled receptor 151 (Homo sapiens), Q8TDV0 | PathHunter beta-arrestin GPR151 cells | activation, % at 11.2 µM | 650,000 compounds, 1% hits | AID 1508602, 2020; in the data active = activation above about 4.9%;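 note: 0% = median of compound wells and 100% = cells with positive control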
MITF primary = MITF inhibitors, primary screen, biochemical, AlphaScreen, human; inhibition, % at 2.6 µM; AlphaScreen MITF homodimerization, bead proximity signal; AID 1259374, 2018; 650,000 compounds, 0.91% hits; Microphthalmia-associated transcription factor (Homo sapiens), O75030; in the data active = inhibition above about 50%;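 note: 0% = vehicle wells with protein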
FBW7 activator = FBW7 E3 ligase activators, primary screen, biochemical, AlphaScreen, human; AlphaScreen FBW7–phospho-cyclin E peptide binding, activator screen; normalized activity (activation), % at 26.1 µM; 650,000 compounds, 0.13% hits; in the data active = normalized activity above about 1.9%;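 note: purified mutant Fbw7 with reduced substrate affinity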
Target sequence (Q969H0 whole entry, looked up): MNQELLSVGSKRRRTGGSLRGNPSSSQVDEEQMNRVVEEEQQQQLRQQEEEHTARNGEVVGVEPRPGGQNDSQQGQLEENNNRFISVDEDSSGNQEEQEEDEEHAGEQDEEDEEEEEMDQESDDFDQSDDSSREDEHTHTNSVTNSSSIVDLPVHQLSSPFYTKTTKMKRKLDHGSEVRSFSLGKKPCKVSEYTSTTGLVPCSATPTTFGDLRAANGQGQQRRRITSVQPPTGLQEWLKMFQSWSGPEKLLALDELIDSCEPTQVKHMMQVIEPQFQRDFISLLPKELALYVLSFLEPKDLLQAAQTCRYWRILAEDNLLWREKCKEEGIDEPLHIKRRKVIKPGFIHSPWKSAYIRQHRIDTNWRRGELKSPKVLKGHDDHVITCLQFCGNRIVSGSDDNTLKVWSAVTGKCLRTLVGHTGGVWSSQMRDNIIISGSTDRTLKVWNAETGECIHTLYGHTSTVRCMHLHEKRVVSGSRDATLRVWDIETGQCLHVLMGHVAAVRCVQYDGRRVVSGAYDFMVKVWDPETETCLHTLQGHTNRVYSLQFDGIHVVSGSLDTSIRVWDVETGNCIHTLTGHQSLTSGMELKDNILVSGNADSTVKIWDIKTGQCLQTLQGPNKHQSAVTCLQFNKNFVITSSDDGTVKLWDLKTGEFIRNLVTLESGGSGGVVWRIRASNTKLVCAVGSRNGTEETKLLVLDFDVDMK
TEAD-YAP block = TEAD-YAP interaction inhibition, primary screen, TEAD-YAP interaction inhibitor project, luminescence, HEK-TIYL cells; AID 1259422, 2018; inhibition, % at 9.12 µM; 640,000 compounds, 1.4% hits; TEAD-Gal4/YAP UAS-luciferase luminescence; in the data active = inhibition above about 32%;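 note: 0% = median of test compound wells and 100% = reference inhibitor wells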
MITF confirm = MITF inhibitors, retest of hits, confirmation, biochemical, AlphaScreen, triplicate; shares compounds with MITF primary; AlphaScreen MITF homodimerization, biotin/His-MITF beads; inhibition, % at 2.6 µM; 4,700 compounds, 16% hits;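 active = inhibition above a cutoff derived from the DMSO control wells, cut at about 28% in these data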;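 note: 0% = MITF dimer wells with DMSO only; inhibitors lower the bead chemiluminescence by keeping MITF from dimerizing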
AS interf DR = AlphaScreen optical interference compounds, dose response, counter-screen, biochemical, HTS; AID 1259373, 2018; 480 compounds, 6% hits; shares compounds with MITF primary; IC50, µM; AlphaScreen optical interference counterscreen, cell-free; call rule not given here
AlphaScreen intf2 = AlphaScreen optical interference compounds, counter-screen for MITF inhibitor project, biochemical, triplicate. shares compounds with MITF primary. LysRS AlphaScreen counterscreen, signal interference. inhibition, % at 2.6 µM. 4,700 compounds, 7.6% hits;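 active = inhibition above a cutoff derived from the DMSO control wells, cut at about 30% in these data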
* hit, by the source's call; . = no result shown; ! = not active in a repeat. Only some compounds are listed: those with a hit (about 3.5% of all), similar ones and a draw of the others.

SMILES	GPR151 activ	MITF primary	FBW7 activator	TEAD-YAP block	MITF confirm	AlphaScreen intf2	others
O=C(c1ccncc1)N1CCN(CC2CC=CCC2)CC1 (configuration not stated)	0.1	72.9*	-0.1	6.6	-5.6	-0.1
O=C(O)c1coc(CNC(=O)c2cocc2C(=O)O)c1	0.0	64.2*	0.1	9.2	50.4*	14.4	AS interf DR=>6.48
CCCCOc1ccc(C(=O)Nc2cc(=O)n(C)c(=O)n2C)cc1	0.2	-3.7	-0.1	-6.1	.	.
CCOC(=O)c1ccc(NC(=S)NNC(=O)c2ccccn2)cc1	-0.3	116.3*	-0.6	6.2	113.6*	100.2*
CCOC(=O)C1=C(C)N(c2ccc(Br)cc2)C(=O)/C1=C\c1ccc(C(=O)O)cc1	-1.0	-7.0	-0.1	-11.8	.	.
Fc1ccccc1CNC1CCN(Cc2ccccc2)CC1	-0.5	50.8*	0.2	-0.2	-11.8	-0.4
COc1cccc(-c2noc(C3CCCN(C(=O)Nc4ccc(F)cc4)C3)n2)c1 (configuration not stated)	-1.0	7.6	-0.1	-18.2	.	.
CCS(=O)(=O)N1CCN(C(C)CCc2ccccc2)CC1 (configuration not stated)	0.7	51.1*	-0.2	18.4	6.0	12.4
NC(=O)c1ccc2nc(-c3cccs3)sc2c1	-7.7	72.5*	0.1	33.3*	60.0*	6.1	AS interf DR=>6.18
COCCNCCOc1ccc(C)cc1Cl	1.3	33.8	0.2	-1.5	.	.
O=S(=O)(NCCN1CCN(c2ccccc2F)CC1)c1ccccc1Cl	1.8	71.8*	-0.1	-4.5	2.4	-4.0
Cc1cc(NC(=O)C(C)NCc2cccs2)no1 (configuration not stated)	1.1	54.2*	-0.3	-37.1	6.0	6.2
CCCCSC1=C(C#N)C(c2cccc([N+](=O)[O-])c2)C(C(C)=O)=C(C)N1 (configuration not stated)	1.2	63.2*	-0.1	-5.6	-8.8	2.5
COc1ccc(OC)c(C2C(C#N)=C(N)N(N(C)C)C3=C2C(=O)CC(C)(C)C3)c1 (configuration not stated)	0.4	6.1	-0.1	5.6	.	.
CC[C@@H]1NC(=O)[C@H]2CN(C(=O)NC3CCCCC3)CCN2C1=O	-0.7	83.4*	0.0	4.2	71.4*	-10.4	AS interf DR=>6.48
OCC1(Cc2ccccc2)CCCN(Cc2nc3c(s2)CCCC3)C1 (configuration not stated)	3.7	9.9	0.1	-0.4	.	.
CCn1c2ccccc2c2cc(CN3CCN(Cc4cc(OC)c(OC)cc4[N+](=O)[O-])CC3)ccc21	0.7	81.7*	-0.2	4.6	3.5	21.1
COc1cc(OC)c(OC)cc1CN(CCCN(C)C)CCCN(C)C	1.4	54.2*	0.0	2.1	-9.8	-2.9
O=C(NCCc1ccc(O)cc1)c1ccnc(-c2cccs2)c1	0.7	51.3*	0.0	7.1	51.2*	-0.2	AS interf DR=>6.77
FC(F)(F)c1cccc(-c2cnn3c(NCc4ccccn4)ccnc23)c1	0.4	-6.1	0.3	2.2	.	.
Clc1ccc(OCCN2CCCC2)c2ccccc12	1.5	53.0*	-0.2	-6.7	-9.3	-5.0
COc1ccc(OCC(=O)Nc2ccc(Br)cc2)cc1	-0.5	0.7	0.0	-8.6	.	.
O=[N+]([O-])c1cccc(CN2CCN(S(=O)(=O)c3ccccc3)CC2)c1	0.5	70.4*	0.0	2.8	15.1	13.6
COc1cc(CN2CCCCCC2)cc(OC)c1	0.2	-2.5	-0.1	-2.1	.	.
CCOC(=O)N1CCN(C(=O)Cn2nnc3ccccc3c2=O)CC1	0.0	12.3	0.2	6.1	.	.
SMILES	GPR151 activ	MITF primary	FBW7 activator	TEAD-YAP block	MITF confirm	AlphaScreen intf2	others
COc1ccccc1CN1CCN(C(=O)c2cccnc2)CC1	0.8	57.4*	0.0	-0.2	5.8	-8.1
COc1cccc(C(=O)N2CCN(Cc3c[nH]c4ccccc34)CC2)c1	-1.2	72.9*	-0.1	9.0	-14.0	-2.4
O=C(Nc1ccccc1)c1ccc2nc(N3CCCC3CO)sc2c1 (configuration not stated)	-1.8	6.6	0.2	-31.3	.	.
O=C(COc1ccc2ccccc2c1)NNC(=O)c1ccc(Cl)cc1	0.3	4.1	-0.1	-3.6	.	.
COc1cc(OCC(=O)O)cc(OC)c1OC	2.6	14.0	-0.2	0.1	.	.
CC1CN(CCOc2cccc3ccccc23)CC(C)O1 (configuration not stated)	-0.8	57.5*	-0.1	-0.2	10.3	6.0
Cn1c(=O)cc(NC2CCCCC2)n(Cc2ccc(F)cc2F)c1=O	-0.4	1.6	-0.2	-10.3	.	.
CN(C)CCS(=O)c1cc(-c2cn[nH]c2)ccc1NC(=O)[C@H]1Cc2cc(F)ccc2CN1 (some centres not stated)	-0.1	56.5*!	0.2	0.7	71.5*	4.3	AS interf DR=>6.48
O=C1NC(c2ccc(F)cc2)C(C(=O)c2ccccc2)C(O)(C(F)(F)F)N1 (configuration not stated)	0.0	1.5	-0.1	-3.4	.	.
COc1ccc(S(=O)(=O)N2CCC(N3CCN(c4ccccc4F)CC3)CC2)cc1	0.4	52.0*	0.1	9.0	6.7	-1.1
CCCn1c2ccccc2c2nnc(SCC(=O)Nc3cccc(C(F)(F)F)c3)nc21	2.1	-1.9	-0.1	-2.1	.	.
O=C(COc1ccc(Cl)cc1)NNC(=O)c1ccc(=O)[nH]c1	-0.4	67.5*	-0.2	-1.4	-9.3	-6.9
COC(=O)c1cc(COc2ccc(S(=O)(=O)N3CCOCC3)cc2[N+](=O)[O-])oc1C	-0.2	18.8	1.1	5.6	.	.
CCc1ccc(CN2CCN(Cc3cccnc3)CC2)cc1	-0.4	76.6*	0.0	-0.9	1.6	-1.4
COc1ccc(OC)c(CN2CCN(C(=O)C(c3ccccc3)c3ccccc3)CC2)c1	-1.0	51.8*	-0.1	-3.4	-24.7	11.6
CCN1CCN(CCOCCOc2ccccc2)CC1	-0.7	53.8*	-0.3	12.3	4.3	11.1
C=C(C)CSc1nc2c(c(=O)[nH]c(=O)n2C)n1CCCCC	-1.0	13.1	0.9	1.9	.	.
CN(CCc1ccccn1)Cc1ccccc1[N+](=O)[O-]	-0.2	57.1*	0.0	1.5	10.7	0.7
Fc1ccccc1CSc1nnc(C(F)(F)F)o1	0.1	-3.3	-0.1	-57.1	.	.
